# PubChem BioAssay (NCATS)
# Unmarked numbers belong to inactive results. Entries that show only a call come without a potency. Calls of active or inactive are those of the source. The call rests on the fitted dose curve; in most records, active means well fitted inhibition curve with a large enough effect; inconclusive means small, poorly fitted or top-dose-only effect; inactive means flat fitted curve, though single readings scatter.
# Tested on: Nanoluciferase (engineered Oplophorus gracilirostris luciferase)
# Test: Primary Nanoluciferase (NLuc) qHTS assay for identification of artifact compounds. (AID 1845222)
# Settings: NLuc-conditioned medium, Nano-Glo luminescence, 5 min; series mostly up to 54.1 µM
# Source text: PI: Alexander Tropsha Ph.D.
# UNC Eshelman School of Pharmacy
# University of North Carolina, Chapel Hill, North Carolina
# Hits from high-throughput screening (HTS) of chemical libraries are often false positives due to their interference with the assay detection technology. In response to this problem, we generated the largest publicly available library of chemical liabilities and developed a free webtool to predict HTS artifacts, both of which are described herein. More specifically, we generated, curated, and integrated HTS datasets for thiol reactivity, redox activity, and luciferase (firefly and nano) activity. Using these curated datasets, we developed and validated several Quantitative Structure-Interference Relationship (QSIR) models to predict nuisance behavior. […] These models were employed for virtual profiling of the National Center for Advancing Translational Science's (NCATS) in-house library, and 256 compounds for each assay were selected for the experimental validation of nuisance behavior. The BA for these external predictions ranged from 58 to 78% for compounds within the applicability domains of the models. […] The models developed in this study, along with aggregation models previously developed by our group (SCAM Detective) were implemented in "Liability Predictor," an online tool which may be used as part of chemical library design or for triaging HTS hits. Both the models and the curated datasets are publicly available at https://liability.mml.unc.edu/.
# SEQUENCE No. (e.g., 1, 2, 3, etc.); […] (e.g., Cells, Incubation, Reagent, etc.); VALUE; DESCRIPTION.
# 1; Reagent; 2 uL; Nanoluciferase media.
# 2; Compounds and control; 16 nL; Kalypsis pin tool (Wako USA) equipped with a 1536-well pin head.
# 4; Reagent; 2 uL; Luciferase enzyme.
# 6; Detection; Luminescence, ViewLux microplate reader.
# NOTES (numbers refer to Sequence numbers above)
# 1. Medium was collected from the culture flasks of NLuc-expressing S16 cells (80% confluent) prior to cell plating, filtered through a 0.22um filter, and frozen at -20C prior to use. Media was diluted (1:55) and 2 uL was dispensed into all wells of a 1536-well assay plate (solid-bottom white plate; Greiner Bio One, Monroe, NC).
# 2. A Wako Pin-tool (Wako Automation, Richmond, VA) was used to transfer 16 nL of compounds (consisting of 7-plates in qHTS format, final concentration range 18.3 nM to 114 uM) or control Cilnidipine (final concentration range 623 nM to 80 uM).
# 3. 15 min. incubation at room temperature protected from light.
# 4. 2 uL of NLuc substrate (1:100 in Nano-Glo luciferase buffer; Nano-Glo luminescence assay, Promega, Madison, WI) was dispensed for a final assay volume of 4 uL.
# 5. Plates were centrifuged (121xg, 15 seconds) and incubated for 5 minutes.
# 6. Samples were read for luminescence on a ViewLux CCD imager (PerkinElmer). Data were normalized to no-enzyme (0% activity) and no-inhibitor (DMSO; 100%) controls and the resulting percent inhibition data were fitted to a 4-parameter Hill equation using NCATS in-house software.
SMILES,Potency,"activity, negative = inhibition"
C(#Cc1cccc(CN2CCOCC2)c1)CCN1CCCCC1,inactive,–
CN1C(=O)c2ccccc2-n2c(nc3ccccc3c2=O)/C1=C/c1ccccc1,inactive,–
CC(=O)Oc1cc2c(s1)CCN([C@H](C(=O)C1CC1)c1ccccc1F)C2,inactive,–
C=C(C(=O)OC)C1CCC2(C)C(O[C@@H]3O[C@H](CO)[C@@H](O)[C@H](O)[C@H]3O)CC(=O)C(C)C2C1O (stereo not given in full),inactive,–
CCN[C@@H]1C[C@H](N)[C@@H](O[C@H]2OC(CN)=CC[C@H]2N)[C@H](O)[C@H]1O[C@H]1OC[C@](C)(O)[C@H](NC)[C@H]1O,inactive,–
C=C1C(=O)OC2/C=C(\C)CC/C=C(\C(=O)O)CC/C=C(\C)CCC12 (stereo not given),inactive,–
COc1ccc(/C=C/C(=O)O[C@@H]2[C@@H](O)[C@H](C)O[C@@H](OC3C4C=COC(O[C@@H]5O[C@H](CO)[C@@H](O)[C@H](O)[C@H]5O)C4C4(CO)OC34)[C@@H]2O)cc1OC (stereo not given in full),inactive,–
CC(=O)O[C@@H]1[C@H](O[C@@H]2O[C@H](CO)[C@@H](O)[C@H](O)[C@H]2O)[C@@H](O[C@@H]2O[C@@H](C)[C@H](O)[C@@H](O[C@@H]3O[C@H](CO)[C@@H](O)[C@H](O)[C@H]3O)[C@H]2O)[C@H](OC(=O)C23CCC4(C)C(=CCC5C6(C)CC(O)C(O[C@@H]7O[C@H](C(=O)O)[C@@H](O)[C@H](O)[C@H]7O)C(C)(C(=O)O)C6CCC54C)C2CC(C)(C)CC3O)O[C@@H]1C (stereo not given in full),–,0% [at 11.6 µM]
COC(=O)C1=COC(O[C@@H]2O[C@H](CO)[C@@H](O)[C@H](O)[C@H]2O)/C(=C\COC(=O)c2ccc(OC3OC(CO)C(O)C(O)C3O)c(OC)c2)C1CC(=O)OCCc1ccc(O)cc1 (stereo not given in full),–,4.63% [at 11.6 µM]
C[C@@H]1O[C@@H](OC[C@H]2O[C@@H](OCC3CCC4CC3C4(C)C)[C@H](O)[C@@H](O)[C@@H]2O)[C@H](O)[C@H](O)[C@H]1O (stereo not given in full),inactive,–
C[C@@H]1C/C=C/C=C\C=C\C=C\[C@H](O[C@@H]2O[C@H](C)[C@@H](O)[C@H](N)[C@@H]2O)C[C@@H]2O[C@](O)(C[C@@H](O)C[C@H]3O[C@@H]3/C=C/C(=O)O1)C[C@H](O)[C@H]2C(=O)O,inactive,–
COc1ccc(C)c2sc(NC(=O)c3ccncc3)nc12,inactive,–
CC1(C)CCC(C)(C)c2cc([C@@H](O)C(=O)Nc3ccc(C(=O)O)cc3F)ccc21,inactive,–
N[C@@H](CC(=O)N1CCn2c(nnc2C(F)(F)F)C1)Cc1[nH]nc2c(F)c(F)ccc12,inactive,–
COc1cc(C[C@H]2COC(=O)[C@@H]2Cc2ccc(O)c(OC)c2)ccc1O,inactive,–
CC(=C/C(=O)O)/C=C/[C@]1(O)[C@@]2(C)CO[C@]1(C)C[C@H](O[C@@H]1O[C@H](CO)[C@@H](O)[C@H](O)[C@H]1O)C2,inactive,–
CC(C)C1=CCC(C)(O)C(OC2OC(CO)C(O)C(O)C2O)C1 (stereo not given),inactive,–
CNC(=O)O[C@H]1COc2ccc(N3CCN(C4COC4)CC3)cc2[C@@H]1NC(=O)c1ccc(F)cc1,inactive,–
COC(=O)C1=CO[C@@H](O[C@@H]2O[C@H](COC(=O)/C=C/c3cc(OC)c(O)c(OC)c3)[C@@H](O)[C@H](O)[C@H]2O)[C@@H]2C(CO)=CC[C@H]12,inactive,–
CC(NCc1ccc(OCc2cccc(F)c2)cc1)C(N)=O (stereo not given),inactive,–

SMILES,Potency,"activity, negative = inhibition"
COc1cc(O[C@@H]2O[C@H](CO)[C@@H](O)[C@H](O)[C@H]2O)c(CCC(=O)OC[C@H]2O[C@@H](Oc3cc(OC)c(C4OC(=O)C(C)(O)C4O)cc3CCC(=O)O)[C@H](O)[C@@H](O)[C@@H]2O)cc1C1OC(=O)C(C)(O)C1O (stereo not given in full),–,0.289% [at 11.6 µM]
O=C(c1ccc(C#Cc2cccc(F)c2)cn1)N1CC2CC2C1 (stereo not given),inactive,–
C=C1C2(CCC(=O)OC2(C)C)CC(OC(=O)/C(C)=C/C)C2(C)C13OC14C(=O)OC(C)(C(=O)C12C(=O)OC4C)C3OC(C)=O (stereo not given),inactive,–
COc1cc(/C=C/C(=O)O[C@H]2[C@H](O)[C@@H](CO)O[C@@]2(CO)O[C@H]2O[C@H](COC(=O)c3ccc(O)cc3)[C@@H](O)[C@H](O)[C@H]2O)cc(OC)c1OC,inactive,–
OC[C@H]1O[C@@H](OC(CCCCc2ccc(O)cc2)CCc2ccc(O)cc2)[C@H](O[C@@H]2OC[C@](O)(CO)[C@H]2O)[C@@H](O)[C@@H]1O (stereo not given in full),inactive,–
OC[C@H]1O[C@@H](n2cnc3c2NC=NC[C@H]3O)C[C@@H]1O,inactive,–
C=C[C@H]1[C@H](O[C@@H]2O[C@H](CO[C@@H]3OC[C@](O)(CO)[C@H]3O)[C@@H](O)[C@H](O)[C@H]2O)OC=C2C(=O)OCC[C@H]21,inactive,–
COc1cc(COC2OC(CO)C(O)C(O)C2O)cc(OC)c1O (stereo not given),inactive,–
C=C[C@H]1[C@H](O[C@@H]2O[C@H](CO)[C@@H](O)[C@H](O)[C@H]2O)OC=C2C(=O)OCC[C@]21O,inactive,–
C=C1CCC2C(C)(C)C(O)CCC2(C)C1CCC(C)CCOC(=O)CCC(=O)O (stereo not given),inactive,–
COC(=O)C12C(=O)C(C)=C(O)C1(C)C(C)=CC1C34CCC(OC3=O)C(C)(C)C4CCC12C (stereo not given),inactive,–
CC1=CC(=O)OC(C)(CC(C)(O)C(=O)O)C1 (stereo not given),inactive,–
CC1[C@@H](O)[C@@H](O)C2[C@]3(C)C(C[C@H]4OC(=O)[C@H](O)[C@]1(O)[C@@]24C)C(C)(O)C[C@H](O)[C@H]3O (stereo not given in full),inactive,–
CC1CCC2(C(=O)OC3OC(COC4OC(CO)C(O)C(O)C4O)C(O)C(O)C3O)CCC3(C)C(=CCC4C5(C)CCC(O)C(C)(C(=O)O)C5CCC43C)C2C1(C)O (stereo not given),–,3.18% [at 11.6 µM]
O=C(/C=C/c1ccc(O)cc1)OCC1=CC2OC(=O)C3=CO[C@@H](O[C@@H]4O[C@H](CO)[C@@H](O)[C@H](O)[C@H]4O)[C@H]1[C@@H]32 (stereo not given in full),inactive,–
C=CC(C)(C)O[C@@H]1O[C@H](CO[C@@H]2OC[C@](O)(CO)[C@H]2O)[C@@H](O)[C@H](O)[C@H]1O,inactive,–
CC1C(=O)CC2C3C(O)CC(C(=O)O)C12CC3(C)C (stereo not given),inactive,–
CC1CCC(=O)CC(O)C(O)CC(=O)O1 (stereo not given),inactive,–
C=C(C)[C@H]1C[C@@H](O)C(=C)CC[C@@H](O)C(=C)[C@@H](O)C1,inactive,–
C[C@@H]1O[C@@H](O[C@H]2[C@H](OC(=O)C34CCC(C)(C)CC3C3=CCC5C6(C)CC(O)C(O[C@@H]7O[C@H](CO)[C@@H](O)[C@H](O)[C@H]7O)C(C)(C(=O)O)C6CCC5(C)C3(CO)CC4)O[C@H](C)[C@H](O)[C@@H]2O)[C@H](O)[C@H](O)[C@H]1O[C@@H]1OC[C@@H](O)[C@H](O)[C@H]1O (stereo not given in full),–,2.8% [at 11.6 µM]
